The sample as a whole holds a higher share of hits than the screen did.
AMPAR-TARP mod – modulators of AMPA receptor GluA2-stargazin complexes; calls only at 30 µM; hit rate 3.5% among 40,000; AID 1259245; HEK293 GluA2+stargazin, membrane potential dye (FDSS), glutamate EC50; hits were called plate by plate, in both directions; O88602+P19491;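 active = any of four per-well response measures lying three or more SD from its plate-wide compound average, in either direction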
Target sequence (O88602 whole entry, looked up): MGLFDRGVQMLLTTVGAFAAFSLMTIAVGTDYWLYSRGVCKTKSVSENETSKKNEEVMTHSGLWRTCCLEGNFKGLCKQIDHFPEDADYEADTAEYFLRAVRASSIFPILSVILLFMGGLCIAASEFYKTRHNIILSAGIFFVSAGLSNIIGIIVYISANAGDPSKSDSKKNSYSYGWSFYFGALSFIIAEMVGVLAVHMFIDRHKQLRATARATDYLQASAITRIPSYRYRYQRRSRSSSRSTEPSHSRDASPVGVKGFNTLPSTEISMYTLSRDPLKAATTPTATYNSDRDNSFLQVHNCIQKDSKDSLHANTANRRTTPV
Target sequence (P19491 whole entry, looked up): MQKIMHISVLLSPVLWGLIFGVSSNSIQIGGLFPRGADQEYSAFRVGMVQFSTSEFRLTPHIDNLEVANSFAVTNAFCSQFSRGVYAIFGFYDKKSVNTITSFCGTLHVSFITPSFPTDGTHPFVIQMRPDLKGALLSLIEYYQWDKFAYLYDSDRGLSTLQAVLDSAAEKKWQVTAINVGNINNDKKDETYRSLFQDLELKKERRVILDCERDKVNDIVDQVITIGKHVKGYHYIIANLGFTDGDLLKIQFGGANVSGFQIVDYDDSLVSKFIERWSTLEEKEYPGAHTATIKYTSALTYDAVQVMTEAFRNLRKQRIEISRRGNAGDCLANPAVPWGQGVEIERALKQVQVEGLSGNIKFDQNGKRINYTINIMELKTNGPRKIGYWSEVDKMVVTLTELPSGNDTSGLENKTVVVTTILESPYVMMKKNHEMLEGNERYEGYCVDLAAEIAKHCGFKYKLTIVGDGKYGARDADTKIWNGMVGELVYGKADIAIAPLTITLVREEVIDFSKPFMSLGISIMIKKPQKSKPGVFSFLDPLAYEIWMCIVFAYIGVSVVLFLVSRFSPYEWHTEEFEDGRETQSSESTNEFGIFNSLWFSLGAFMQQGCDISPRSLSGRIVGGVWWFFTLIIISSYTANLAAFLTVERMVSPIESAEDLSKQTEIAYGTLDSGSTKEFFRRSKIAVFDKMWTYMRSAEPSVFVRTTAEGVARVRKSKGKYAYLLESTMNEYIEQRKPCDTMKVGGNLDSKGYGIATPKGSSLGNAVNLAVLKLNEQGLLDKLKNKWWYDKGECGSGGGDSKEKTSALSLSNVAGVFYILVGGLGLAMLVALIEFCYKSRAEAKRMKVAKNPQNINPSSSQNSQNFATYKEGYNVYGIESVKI
GIRK2 act – Activates human GIRK2-containing potassium channels; P48051; 34,000 tested, under 10 active; activation (% efficacy), % for hits at 37.5 µM; HEK293 GIRK2/NPY4 cells, thallium flux fluorescence;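 active = primary screen hit, no activity in plain HEK293 cells, and in GIRK2-only cells above 5% efficacy rising with concentration; inactive = the rest, including fluorescent compounds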;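 also: efficacy is normalized control-subtracted fluorescence 15 s after thallium addition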
* = called active by the depositor; i = inactive; / = not tested or not shown; + = active, no number; ! = not confirmed by another sample.

SMILES | AMPAR-TARP mod | GIRK2 act
Cn1nc(C2CCCN(C(=O)/C=C/c3ccccc3)C2)n(-c2ccccc2)c1=O (stereo not drawn) | i | i
COc1ccc(N2CCN(C(=O)C3CC(=O)N(c4ccccc4)C3)CC2)nn1 (stereo not drawn) | / | i
CCn1nc(C(=O)Nc2sc3c(c2C(N)=O)CCCCC3)cc1C | / | i
COC(=O)c1cc(Br)ccc1NC(=O)c1ccc(OC)c(OC)c1 | i | i
CCOc1cc(N2CCN(C(=O)c3ccccc3C(F)(F)F)CC2)nc(C)n1 | i | i
CC(=O)c1sc(NC(=O)C2CCN(S(=O)(=O)c3cccs3)CC2)nc1-c1ccccc1 | i | /
CCOc1ccc2nc(NC(=O)CCc3csc(NS(=O)(=O)c4ccccc4)n3)sc2c1 | i | i
COc1cc(OC)cc(-c2noc(Cn3ccn4nc(-c5ccc(C)c(C)c5)cc4c3=O)n2)c1 | i | i
O=S(=O)(c1ccccc1)N1CCN(c2ccc(Nc3ccncc3)nn2)CC1 | i | i
Cc1ccc(Cn2cc(C(=O)Nc3ccc(F)cc3F)ccc2=O)cc1 | i | i
COc1ccc(CC(=O)Nc2cc(C)nn2-c2nc(-c3ccccc3)cs2)cc1OC | / | i
O=S(=O)(NCC(O)(c1ccccc1)C(F)(F)F)c1ccccc1Cl (stereo not drawn) | i | i
CCCCN1CC(c2nc3ccccc3n2Cc2ccc(Cl)cc2)CC1=O (stereo not drawn) | i | /
CCCc1ccc(S(=O)(=O)Nc2ccc3nncn3n2)cc1 | i | i
O=C(NCCCc1ccccc1)C(=O)NCc1ccc2c(c1)OCO2 | i | /
COc1ccc(S(=O)(=O)CCCC(=O)Nc2nccs2)cc1 | i | /
Cc1ccc([N+](=O)[O-])cc1NC(=O)c1ccc(=O)n(Cc2cccc(C(F)(F)F)c2)c1 | i | i
CN(C)c1ccc(/C=C2\SC(=S)N(c3ccc(O)cc3)C2=O)cc1 | + | /
CC(C)S(=O)(=O)c1ccc(C(=O)Nc2nc3ccc(Br)cc3s2)cc1 | + | /
CCOC(=O)c1ccccc1NC(=O)CSc1c(CC(C)C)cnc2c1c(=O)n(C)c(=O)n2C | + | /
COc1ccccc1N1C(=O)CC(N2CCN(Cc3ccccc3)CC2)C1=O (stereo not drawn) | i | i
COc1ccc(-c2nnc(NC(=O)c3cc(C)nn3C)o2)cc1OC | + | i
CCC(O)c1nc2ccccc2n1CCOc1ccccc1 (stereo not drawn) | + | /
CC(=O)Nc1cccc(NC(=O)C(=O)NCC(c2cccs2)N(C)C)c1 (stereo not drawn) | i | i
CSc1ccccc1C(=O)N(C(=O)N1CCCCC1)c1ccc(Cl)cc1 | i | /
SMILES | AMPAR-TARP mod | GIRK2 act
Cc1ccc(NC(=O)Cn2c(=O)n(C3CC3)c(=O)c3nscc32)c(Cl)c1 | i | i
Cc1nc(-c2ccc(F)cc2)sc1-c1cc(C(=O)N2CCC3(CC2)OCCO3)n[nH]1 | i | i
O=S(=O)(NCC(O)(c1ccccc1)C1CC1)c1ccc2c(c1)OCCO2 (stereo not drawn) | i | i
COc1cc(/C=C/C(=O)Nc2nnc(-c3ccn(C)n3)o2)cc(OC)c1OC | + | i
CCOC(=O)N1CCc2c(sc(NC(=O)c3ccn(C)n3)c2C(=O)OC)C1 | + | i
CCc1cc(CC)n(-c2nc3c(c(=O)n(Cc4ccccc4)c(=O)n3C)n2CCOC)n1 | + | /
Cc1cc(C)c(S(=O)(=O)N2CCN(c3cccc(C)c3C)CC2)c(C)c1 | + | /
COc1ccccc1CNC(=O)C(=O)NCC(c1cccn1C)N(C)C (stereo not drawn) | i | i
CC1CC(C)CN(S(=O)(=O)c2ccc(C(=O)Nc3ccc4ncsc4c3)cc2)C1 (stereo not drawn) | + | i
CCCCN1CC(c2nc3ccccc3n2Cc2ccccc2)CC1=O (stereo not drawn) | i | /
Cc1cc(=O)n(CC(=O)Nc2nc3ccccc3[nH]2)cn1 | i | i
Cn1c(=O)c2cc(C(=O)NCCCn3ccnc3)sc2n(C)c1=O | + | i
CS(=O)(=O)c1ccc(C(=O)Nc2nnc(-c3cccnc3)o2)cc1 | + | i
CSc1ccccc1NC(=O)c1cc2n(n1)C(C(F)(F)F)CC(c1ccco1)N2 (stereo not drawn) | i | /
O=C(COc1ccc(Cl)cc1)Nc1nnc(Cc2cccs2)o1 | i | i
COc1ccc2nc(-c3ccc(C)c(NS(=O)(=O)c4ccc(C)s4)c3)cn2n1 | + | i
COc1ccc(SCCC(=O)N(CCCN2CCOCC2)c2nc3ccc(C)cc3s2)cc1 | i | i
COc1cc(C2=NN3C(=O)c4ccccc4C3C2)cc(OC)c1OC (stereo not drawn) | i | i
COc1cccc(-n2nnc3c(N4CCN(C(=O)c5ccc(F)c(F)c5)CC4)ncnc32)c1 | i | /
Cc1ccc(-n2nnc(C(=O)OCc3nc(-c4ccccc4C)oc3C)c2C)cc1 | + | /
COc1cc(N2CCN(C(=O)c3c(F)cccc3F)CC2)nc(OC)n1 | i | i
CC(C)Cc1cnc2c(c1SCC(=O)NC1CCCC1)c(=O)n(C)c(=O)n2C | + | /
N=c1sc(/C=C2\C=Nc3ccccc32)c(O)n1-c1nccs1 | + | /
O=C1CCCCN1c1ccc(NS(=O)(=O)c2ccccc2F)cc1 | i | i
Cc1cc(=O)oc2cc(OCC3CCNCC3)ccc12 | + | i
SMILES | AMPAR-TARP mod | GIRK2 act
CCOc1cc(C(=O)NCC2COC3(CCCCC3)O2)cc(OCC)c1OCC (stereo not drawn) | i | i
CC(=O)Nc1c(C(=O)Nc2ccc(Cl)cc2)nnn1-c1ccccc1 | i | /
COc1ccc(-c2nnc3ccc(OCCNC(=O)NCc4ccccc4)nn23)cc1 | + | i
Cc1c(C)n2c3c(=O)n(CCN4CCCCC4)c(=O)n(C)c3nc2n1C1CCCC1 | i | i
Cc1nnc(NC(=O)c2ccc(S(=O)(=O)Nc3ccc(OC(F)(F)F)cc3)o2)s1 | i | i
COc1cc(/C=C2\Oc3cc(OC(C)=O)ccc3C2=O)cc(OC)c1OC | i | /
Cc1nc(-c2cccs2)c(CCC(=O)N2CCN(c3cccc(Cl)c3)CC2)s1 | i | i
Cn1ccc(C(=O)N2CCNC(=O)C2(C)C)n1 | i | i
CN(C)S(=O)(=O)N1CCC(COCc2ccc(Cl)cc2)CC1 | + | i
CCS(=O)(=O)N1CCCc2cc(NC(=O)NCc3ccccc3)ccc21 | i | i
COc1ccc(N2C(=O)NC3CC2(C)Oc2ccc(OC)cc23)cc1 (stereo not drawn) | i | i
O=C1S/C(=C\c2cccc([N+](=O)[O-])c2)C(=O)N1c1ccc(F)cc1 | + | i
COc1ccc(N=Cc2c(NCCO)nc3c(C)cccn3c2=O)cc1 | + | i
O=C(CC1SC(=O)N(CC(=O)c2ccccc2)C1=O)Nc1ccc(Br)cc1 (stereo not drawn) | i | i
COc1ccc(S(=O)(=O)CCCC(=O)Nc2nc3ccc([N+](=O)[O-])cc3s2)cc1 | + | i
O=C(NCCn1ncc2c(N3CCCC3)ncnc21)c1ccc(=O)oc1 | + | /
CNC(=O)CSc1nc(-c2ccccc2)c(NC(=O)CCc2ccccc2)s1 | + | i
O=S(=O)(c1ccccc1F)N1CCN(c2ccc3nnc(-c4ccco4)n3n2)CC1 | + | i
COc1ccc(S(=O)(=O)NCC(O)c2ccsc2)c(C)c1 (stereo not drawn) | i | i
Cn1cccc1C(CNS(=O)(=O)c1ccc(F)c(Cl)c1)N1CCOCC1 (stereo not drawn) | i | i

Screens from PubChem BioAssay.
